# Test results as given in the supplement of paper PMC7858590.
# ± gives the standard deviation of the averaged measurements. The full ranking holds about 3,800 compounds; the median of “cell shape (eccentricity) Z-score vs DMSO control” is about 1.1, and the lowest 2% start at about -4.7. This excerpt belongs to a sample that is enriched for the lowest values.
# Test system: human monocyte-derived macrophages (M0)
# Test: cell shape (eccentricity) Z-score vs DMSO control; higher = more elongated, M2-like morphology
# Details: 20 µM; 24 h; macrophage state: M0 (M-CSF)
# Description: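 Primary human monocyte-derived macrophages (M-CSF differentiated, pooled from 4 donors, 5000 cells/well in 384-well plates) were treated with each compound at 20 uM for 24 h, then fixed and stained with phalloidin/DAPI and imaged on an Opera Phenix (6 fields, about 1000 cells/well). Cell eccentricity was measured with CellProfiler, and a Z-score (t-test) was computed against 4 DMSO control wells in the same row. Negative values mean round (M1-like) cells and positive values mean elongated (M2-like) cells; the paper's hit cutoffs are Z <= -4 (M1) and Z >= 6 (M2). Scale: negative = round, M1-like.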
row,Structure (SMILES),cell shape (Z-score)
1,C[C@@]12C[C@@H](c3ccoc3)OC(=O)C1CC[C@]1(C)[C@H]2[C@H]2C=C[C@]1(O)C(=O)O2 (stereo not given in full),-0.795
2,C=CCC1(C(C)CCC)C(=O)N=C(S)NC1=O (stereo not given),2.85
3,COc1cc2c(c(OC)c1OC)-c1ccc(OC)c(=O)cc1C(NC(C)=O)CC2 (stereo not given),8.73
4,CC1=CC(=O)c2c(O)cccc2C1=O,-4.68
5,CC(=O)O[C@@H]1CC2C(C)(C)C(=O)C=C[C@]2(C)C2CC[C@]3(C)C(=CC(=O)O[C@H]3c3ccoc3)[C@@]21C (stereo not given in full),-6.06
6,CC1(C)C(=O)C=C[C@@]2(C)C1C[C@@H](O)[C@]1(C)C2CC[C@@]2(C)[C@H](c3ccoc3)OC(=O)[C@H]3O[C@]321 (stereo not given in full),1.86
7,O=c1ccc2cc(O[C@@H]3O[C@H](CO)[C@@H](O)[C@H](O)[C@H]3O)c(O)cc2o1,2.48
8,CC(C)c1c(CN(C)C(C)Cc2ccccc2)n(C)n(-c2ccccc2)c1=O (stereo not given),2.2
9,Cc1c(C(=O)c2cccc3ccccc23)c2cccc3c2n1[C@@H](CN1CCOCC1)CO3,3.85
10,c1ccc2c(c1)[I+]c1ccccc1-2,-7.52
11,C=CCN1C[C@H](C)N([C@H](c2ccc(C(=O)N(CC)CC)cc2)c2cccc(O)c2)C[C@H]1C,1.38
12,CC12C(=O)OC(=O)C1(C)C1CCC2O1 (stereo not given),-12.8
13,C[C@]12CCC3C(CC[C@]4(O)C[C@@H](O)CC[C@]34C=O)[C@@]1(O)CCC2C1=CC(=O)OC1 (stereo not given in full),-3.05
14,CC(N)Cn1ccc2cc(F)c(Cl)cc21 (stereo not given),0.211
15,CN(C)C(=O)Oc1cc(OC(=O)N(C)C)cc(C(O)CNC(C)(C)C)c1 (stereo not given),2.11
16,CCCn1c(C)c(C(=O)c2cccc3ccccc23)c2ccccc21,1.57
17,Fc1ccc(C(OCCN2CCN(CCCc3ccccc3)CC2)c2ccc(F)cc2)cc1,-0.302
18,Clc1ccc(C(OCCN2CCCCC2)c2ccccc2)cc1 (stereo not given),9.16
19,C/C=C/c1ccc2c(c1)OCO2,2.7
20,Fc1ccc(C(OCCN2CCN(CC=Cc3ccccc3)CC2)c2ccc(F)cc2)cc1,-4.91
21,O=C1c2ccccc2C(=O)c2ccccc21,1.99
22,CN1CCc2cc3c(cc2[C@H]1C1OC(=O)c2c1ccc1c2OCO1)OCO3 (stereo not given in full),0.327

row,Structure (SMILES),cell shape (Z-score)
1,CC(=Cc1csc(C)n1)[C@H]1C[C@@H]2O[C@]2(C)CCC[C@H](C)[C@H](O)[C@@H](C)C(=O)C(C)(C)[C@@H](O)CC(=O)O1,0.111
2,COc1cc(Br)c(OC)c2c1C(CN)C2 (stereo not given),-4.96
3,C(=Cc1ccccc1)CN1CCN(CCOC(c2ccccc2)c2ccccc2)CC1,1.98
4,CN1C[C@H](C(=O)N[C@]2(C)O[C@@]3(O)[C@@H]4CCCN4C(=O)[C@H](Cc4ccccc4)N3C2=O)C[C@@H]2c3cccc4[nH]cc(c34)C[C@H]21,3.57
5,COc1ccc2c(c1)[nH]c1c(C)nccc12,-5.5
6,O=c1[nH]c2ccccc2n1CCCN1CCC(n2c(=O)[nH]c3cc(Cl)ccc32)CC1,-1.03
7,CC(C)NCC(O)c1ccc(N)c(C#N)c1 (stereo not given),-0.285
8,C[C@H]1O[C@@H](O[C@H]2CC[C@]3(CO)C4CC[C@]5(C)[C@@H](C6=CC(=O)OC6)CC[C@]5(O)[C@@H]4CC[C@H]3C2)[C@H](O)[C@H](O)[C@@H]1O[C@@H]1O[C@H](CO)[C@@H](O)[C@H](O)[C@H]1O (stereo not given in full),-6
9,CCNC(=O)C1OC(n2cnc3c(N)ncnc32)C(O)C1O (stereo not given),4.21
10,CC(=O)O[C@@H](c1nc2ccccc2c(=O)n1[C@@H]1C[C@@]2(OC1=O)c1ccccc1N1C(=O)[C@H](C)N(O)[C@@H]12)C(C)C,2.14
11,COc1cc([C@@H]2c3cc4c(cc3[C@H](OC(C)=O)[C@H]3COC(=O)[C@H]23)OCO4)cc(OC)c1OC,9.18
12,O=C1NCN(c2ccccc2)C12CCN(CCCOc1ccc(F)cc1)CC2,1.17
13,O=C1Nc2ccccc2C2(CCN(CCc3ccc(C(F)(F)F)cc3)CC2)O1,-0.107
14,C=C1[C@@H](C)[C@H]2[C@H](Cc3ccccc3)NC(=O)[C@]23OC(=O)/C=C/[C@H](O)CCC[C@@H](C)C/C=C/[C@H]3[C@@H]1O,-24.4
15,CC(C)(O)/C=C/C(=O)[C@](C)(O)C1[C@H](O)C[C@@]2(C)C3CC=C4C(CC(=O)C(=O)C4(C)C)[C@]3(C)C(=O)C[C@]12C (stereo not given in full),-23.9
16,CN([N+][O-])c1cc(O)ccc1O,-4.54
17,CCCN(CCC)C1CCc2c(OC)cccc2C1C (stereo not given),4.87
18,Cc1c(C(=O)c2cccc3ccccc23)c2cccc3c2n1[C@H](CN1CCOCC1)CO3,-5.15
19,CCCCC/C=C\C/C=C\C/C=C\C/C=C\CCCC(=O)NCc1ccc(O)c(OC)c1,-0.144
20,CC[C@@H](C(=O)[C@@H](C)[C@@H](O)[C@H](C)[C@@H]1O[C@@H]([C@@H](CC)C(=O)O)CC[C@@H]1C)[C@H]1OC2(C=C[C@@H](O)[C@]3(CC[C@@](C)(C4CC[C@](O)(CC)[C@H](C)O4)O3)O2)[C@H](C)C[C@@H]1C (stereo not given in full),1.16
21,COc1ccc2c3c([nH]c2c1)[C@H](CC(C)C)N1C(=O)[C@H](CCC(=O)OC(C)(C)C)NC(=O)[C@@H]1C3,9.45
22,C(=C\c1ccccc1)/CN1CCN(CCOC(c2ccccc2)c2ccccc2)CC1,-5.62

row,Structure (SMILES),cell shape (Z-score)
1,N#CC(C#N)=Cc1cc(O)c(O)c([N+](=O)[O-])c1,-0.026
2,c1cncc(C2=NCCC2)c1,0.998
3,CC(C)CC1C(=O)N2CCC[C@H]2C2(O)O[C@](NC(=O)C3C=C4c5cccc6[nH]c(Br)c(c56)C[C@H]4N(C)C3)(C(C)C)C(=O)N12 (stereo not given in full),4.71
4,COc1ccc2c(c1O)-c1cc(O)cc3c1[C@@H](C2)N(C)CC3,0.611
5,Cc1c([N+](=O)[O-])oc2ccc3ccccc3c12,-0.364
6,CCOC(=O)c1ncn2c1CN(C)C(=O)c1cc(N=[N+]=[N-])ccc1-2,2.52
7,O=C(N[C@H]1CN2CCC1CC2)c1ccc(Cl)cc1,1.37
8,CC(=O)O[C@H]1C[C@@H](OC(C)=O)C(C)(C)C2C[C@@H](OC(C)=O)[C@]3(C)C(CC[C@@]4(C)[C@H](c5ccoc5)C(=O)[C@H]5O[C@]543)[C@]21C (stereo not given in full),0.275
9,CC(C)[C@]12O[C@H]1[C@@H]1O[C@]13[C@]1(O[C@H]1CC1C4=C(CC[C@@]13C)C(=O)OC4)[C@@H]2O (stereo not given in full),8.48
10,O=c1[nH]c2ccccc2n1C1CCN(CCCC(c2ccc(F)cc2)c2ccc(F)cc2)CC1,-6.33
11,C=C[C@H]1C[N@@]2CC[C@H]1C[C@H]2[C@H](O)c1ccnc2ccccc12,2.46
12,Cc1ccc2c(c1)Cc1c(C(=O)NC3CCCCC3)nn(-c3ccc(Cl)cc3Cl)c1-2,2.43
13,CO[C@@H]1[C@H](O)[C@@H](O[C@@H]2C[C@H]3CC[C@@H]4C(CC[C@]5(C)[C@@H](C6=CC(=O)OC6)CC[C@]45O)[C@@]3(C)[C@H](O)C2)O[C@H](C)[C@@H]1O[C@@H]1O[C@H](CO)[C@@H](O)[C@H](O)[C@H]1O (stereo not given in full),-2.59 ± 0.87
14,c1ccc(CCCN2CCN(CCOC(c3ccccc3)c3ccccc3)CC2)cc1,4.69
15,CC(C)(C)c1cc(C=C(C#N)C#N)cc(C(C)(C)C)c1O,-0.65
16,CN1c2ccccc2C(NCCCCCCC(=O)O)c2ccc(Cl)cc2S1(=O)=O (stereo not given),0.787
17,O=C(Cc1ccc(Cl)c(Cl)c1)N1CCCCC1CN1CCCC1 (stereo not given),-0.746
18,CC(C)(O)CCC(=O)[C@](C)(O)[C@H]1[C@H](O)C[C@@]2(C)[C@@H]3CC=C4C(C=C(O[C@@H]5O[C@H](CO)[C@@H](O)[C@H](O)[C@H]5O)C(=O)C4(C)C)[C@]3(C)C(=O)C[C@]12C (stereo not given in full),1.51
19,CC(C)(O)c1cc(O)c2c(c1)CCC1C(C)(C(=O)O)CCCC21C (stereo not given),0.93
20,C[C@H]1O[C@@H](O[C@H]2CC[C@]3(CO)C4CC[C@]5(C)[C@@H](C6=CC(=O)OC6)CC[C@]5(O)C4CC[C@H]3C2)[C@H](O)[C@H](O)[C@@H]1O (stereo not given in full),1.31
21,CC(=O)O[C@@H]1C[C@@]2(C)[C@H](c3ccoc3)C[C@H]3O[C@]32[C@]2(C)C(=O)C(=O)C3C(C)(C)C(=O)C=C[C@]3(C)C12 (stereo not given in full),-3.62
